FMDV inh: blocks foot and mouth disease virus; FMDV antiviral cell-based qHTS; Potency, µM (series often up to 57.9 µM), without a hit: at the top dose activity change, negative = inhibition, hits mostly inhibitors; 1.2% of 410,000 active; AID 1159524; calls by dose curve; tested in HEK293T cells; also: read-out not given here; potency is read from the fitted curve at half-maximal effect; nearly all actives have a fitted effect of over 45% in size
LASV entry inh: blocks Lassa virus binding to or entry into cells; Lassa virus pseudotype entry inhibition, cell reporter; Potency, µM (titrated, usually from 37.9 µM), for inactives: top-dose activity change, negative = inhibition, hits mostly inhibitors; 1.2% of 300,000 active; AID 540256; calls by dose curve; tested in HEK293 cells; also: potency is read from the fitted curve at half-maximal effect; nearly all actives have a fitted effect of over 50% in size
HCMV inh: inhibitors of human cytomegalovirus. 4.5% of 410,000 active. activity change, negative = inhibition, % at 57.5 µM. HFF cells, HCMV-luciferase reporter, 72 h; active compounds read low; in the data active = activity change below about -60%; inconclusive = no clear call, values can overlap the other calls; inactive = above about -39%
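Two compound doses tested in HFFs infected with HCMV-luciferase, MOI 1 PFU/cell, 72 h at 37C. Lysate luminescence read with OneGlo; data normalized against buffer-only and 10uM Salinomycin inhibitor controls.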
Marburg entry inh: inhibitors of Marburg virus binding or cell entry | Marburg virus pseudotyped entry inhibition, cell reporter | 1.8% of 300,000 active | Potency, µM (doses to about 37.8 µM), for inactives: at the highest dose activity change, negative = inhibition, most hits filed as inhibitors | AID 540276; calls by dose curve; tested in HEK293 cells; also: potency is read from the fitted curve at half-maximal effect
Numbers without * were called inactive; [ ] = another dose, or the depositor's remark. Shown are actives, neighbours in structure and some others; about 6.2% of the full set was active somewhere. % is scaled to controls: 0 for no effect and ±100 for the full control effect.

How did CC(C)c1ccc(S(=O)(=O)N2CCN(C(=O)Cc3ccsc3)CC2)cc1 do in these assays?
FMDV inh: 9%; LASV entry inh: -5%; HCMV inh: -13; Marburg entry inh: -3%

What do the screens show for `Cc1noc(C)c1CC(=O)NCC1Cc2cc(-c3cccc(OC(F)(F)F)c3)ccc2O1` (stereo unspecified)?
FMDV inh: -6%

Results for O=C(Nc1ccccc1)c1ccc(-c2ccc([N+](=O)[O-])cc2)o1 ?
FMDV inh: 1%; LASV entry inh: -9%; HCMV inh: -66*; Marburg entry inh: 15%[46.1 µM]

How did C/C(CCC(=O)OC[C@@H]1O[C@H](C#Cc2ccccc2)C=C[C@@H]1Oc1ccc(C)cc1)=N/OC[C@@H](O)COCc1ccco1 do in these assays?
Marburg entry inh: -10%[14.2 µM]

Results for O=C(O)COc1ccc(/C=N/NC(=O)Cc2ccc(Cl)cc2)cc1 ?
FMDV inh: -21%; LASV entry inh: -6%[46.1 µM]; HCMV inh: -101*; Marburg entry inh: inconclusive

What do the screens show for `O=C(COC(=O)c1cc(F)c(F)cc1Cl)NC1CCCCCC1`?
FMDV inh: -6%; HCMV inh: -12

What do the screens show for `CCCSc1nnc(NC(=O)Nc2ccc(F)cc2)s1`?
FMDV inh: -25%; LASV entry inh: inconclusive; HCMV inh: -104*; Marburg entry inh: inconclusive

How did CC12C=C(C=Cc3ccc(Br)cc3)C(C)(C1)C(c1ccc(Br)cc1)CC2=O (stereo unspecified) do in these assays?
LASV entry inh: 11%[14.3 µM]; Marburg entry inh: -26%[14.2 µM]

How did Cc1nc2ccc(NC(=O)c3ccc(S(=O)(=O)N(C)c4ccccc4)cc3)cc2s1 do in these assays?
FMDV inh: 22µM*; LASV entry inh: inconclusive; HCMV inh: -82*; Marburg entry inh: inconclusive

How did Cc1cccn2c(=O)c3cc(C(=O)NC4CCCC4)c(=N)n(CCCN4CCOCC4)c3nc12 do in these assays?
FMDV inh: -8%; LASV entry inh: -12%[46.1 µM]; HCMV inh: -25; Marburg entry inh: 3.5µM*

How did CCc1ccc(CN(C(=O)COc2c(C)cccc2C)C2CCS(=O)(=O)C2)cc1 (stereo unspecified) do in these assays?
FMDV inh: 14%; HCMV inh: -109*

How did O=C1CCC[C@H]2[C@@H](Cc3ccccc3)[C@@H](NCc3ccccc3)CC[C@]23CCCN13 do in these assays?
HCMV inh: -21

Results for CC(C)(C)c1cc(/C=C(\C#N)C(N)=S)cc(C(C)(C)C)c1O ?
FMDV inh: inconclusive; LASV entry inh: 2.3µM*; Marburg entry inh: 9.2µM*

Results for COc1ccc(-c2oc3ncn(CCN4CCOCC4)c(=N)c3c2-c2ccc(OC)cc2)cc1 ?
FMDV inh: inconclusive; LASV entry inh: inconclusive; HCMV inh: inconclusive; Marburg entry inh: 16µM*

How did CCCc1cnc(NCCNCC(O)COc2ccc(Cl)c(Cl)c2)nc1 (stereo unspecified) do in these assays?
FMDV inh: inconclusive; LASV entry inh: -28%; HCMV inh: -98*; Marburg entry inh: inconclusive

What do the screens show for `COc1cc(C(=O)N/N=C(\C)Cc2ccccc2)cc(OC)c1OC`?
FMDV inh: -8%; LASV entry inh: inconclusive; HCMV inh: -91*; Marburg entry inh: inconclusive

How did C/C(=N/NC(=O)CNC(=O)COc1ccccc1)c1ccco1 do in these assays?
FMDV inh: 15%; LASV entry inh: -1%; HCMV inh: -63*; Marburg entry inh: inconclusive

Results for Cc1ccc2cc(CN(Cc3cccs3)C(=O)c3ccco3)c3nnnn3c2c1C ?
LASV entry inh: 1%; Marburg entry inh: 7%

What do the screens show for `CC(=O)N(Cc1ccc(F)cc1)C1=C(NCc2ccccc2)C(=O)c2ccccc2C1=O`?
FMDV inh: 35µM*; LASV entry inh: 6.3µM*; Marburg entry inh: inconclusive

What do the screens show for `O=C1OC(/C(=C\Nc2cc(Cl)ccc2O)[N+](=O)[O-])c2ccccc21` (stereo unspecified)?
FMDV inh: -27%; LASV entry inh: 19%; HCMV inh: -77*; Marburg entry inh: inconclusive

How did C[C@]12CC[C@@H](O)C[C@@H]1CC[C@@H]1[C@@H]2CC[C@]2(C)C=CC[C@@H]12 do in these assays?
FMDV inh: -3%

Results for CCC1(C2CCN(C(=O)c3coc4c3C(=O)CCC4)CC2)NC(=O)N(CCc2scnc2C)C1=O (stereo unspecified) ?
FMDV inh: 11%

What do the screens show for `O=C(c1ccncc1)N1N=C2CCCCCC2C1(O)C(F)(F)F` (stereo unspecified)?
FMDV inh: -3%; LASV entry inh: 12%; HCMV inh: inconclusive; Marburg entry inh: 6%

What do the screens show for `COC(=O)CNC(=O)c1cnn(-c2ncc3c(n2)-c2ccccc2CCC3)c1C1CC1`?
FMDV inh: 48%
